# Data as given in PubChem BioAssay AID485367 (National Center for Advancing Translational Sciences (NCATS), 2010).
# Screen size: about 330,000 compounds; about 560 (0.17%) were called active. Inconclusive results (about 1%) are left out. The list comes from a sample in which actives are over-represented; it also holds similar structures and randomly drawn compounds. A number with no mark means an inactive call. Calls follow the shape of the dose curve; as a rule, active = well fitted inhibition curve with a large enough effect; inconclusive = small, poorly fitted or top-dose-only effect, or effect the other way; inactive = flat fitted curve, though single readings scatter.
# Target: ATP-dependent 6-phosphofructokinase (Trypanosoma brucei brucei) (UniProt O15648)
# Sequence (O15648 whole entry, looked up): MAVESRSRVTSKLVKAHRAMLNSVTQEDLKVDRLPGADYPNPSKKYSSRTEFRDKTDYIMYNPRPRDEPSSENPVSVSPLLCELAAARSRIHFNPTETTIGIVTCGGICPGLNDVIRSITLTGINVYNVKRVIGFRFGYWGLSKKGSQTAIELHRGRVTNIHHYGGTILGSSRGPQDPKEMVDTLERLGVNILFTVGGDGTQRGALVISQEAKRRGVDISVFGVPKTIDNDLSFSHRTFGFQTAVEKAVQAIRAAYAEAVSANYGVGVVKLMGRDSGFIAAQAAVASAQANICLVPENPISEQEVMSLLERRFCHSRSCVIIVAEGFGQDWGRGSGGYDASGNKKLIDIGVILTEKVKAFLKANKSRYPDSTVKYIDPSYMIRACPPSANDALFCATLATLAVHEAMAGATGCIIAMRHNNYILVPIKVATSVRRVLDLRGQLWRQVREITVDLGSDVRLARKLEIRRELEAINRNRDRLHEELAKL
# Assay: qHTS Assay to Find Inhibitors of T. brucei phosphofructokinase; also: nearly all actives have a fitted effect of over 60% in size
# Conditions: T. brucei PFK, ADP-Glo luminescence; series mostly up to 57.5 µM; activity, negative = inhibition: at the top concentration
# Description: NIH Molecular Libraries Probe Production Network [MLPCN] NIH Chemical Genomics Center [NCGC] Grant: 1 R03 MH092153-01 PI Name: Malcolm Walkinshaw, University of Edinburgh NCGC Assay Overview: Various species of the protozoan family Trypanosomatidae are responsible for a range of serious human diseases in tropical and subtropical areas of the world. […] Many of the disorders caused by trypanosomatids are fatal if left untreated, but most currently used drugs are inefficient and toxic. […] Oxidative metabolism involving the mitochondrial tricarboxylic acid cycle and oxidative phosphorylation are repressed in these parasites, and recent RNA interference (RNAi) experiments have shown that even partial depletion of certain individual glycolytic enzymes can lead to the death of cultured parasites. One such glycolytic enzyme, phosphofructokinase (PFK), catalyzes the formation of fructose-1,6-bisphosphate (F1,6BP) and ADP from fructose-6-phosphate (F6P) and ATP, and in many metabolic circumstances makes an important contribution to the control of flux through the glycolytic pathway. As a specific glycolytic target, PFK is particularly attractive as it catalyzes the first irreversible step in glycolysis, and structural and kinetic studies have shown very substantial and essential differences from corresponding host enzymes, allowing for the discovery of parasite-selective inhibitors. The goal of this screen is to find small-molecule inhibitors of T. brucei PFK using a biochemical assay that measures PFK activity as a function of ADP production. A luminescence-based assay for T. brucei PFK activity has been developed which uses luciferase to detect production of ADP. Traditional luciferase-based nucleotide detection reagents rely on ATP production as a direct substrate for the luciferase reaction; however, PFK catalyzes the transfer of a phosphate from ATP to F6P, resulting in the net depletion of ATP. To directly measure the ADP product of the PFK reaction, we used the ADP-Glo detection kit (Promega), which utilizes two separate reactions to 1) deplete all remaining uncatalyzed ATP and 2) convert all remaining ADP to ATP, which is then detected through a traditional luciferase-coupled reaction. Compounds were screened as a concentration-titration series that ranged from 57 uM to 0.7 nM.
# NCGC Assay Protocol Summary: NCGC Assay Protocol Summary: Substrate buffer was dispensed into white, solid 1536-well plates at 3uL/well in 0.1M triethanolamine (TEA) buffer, pH 8.0, containing final concentrations of 5 mM MgCl2, 0.01% Tween20, 0.5 mM fructose-6-phosphate (F6P) and 0.1mM ATP. Then, 23 nL of compounds or DMSO were delivered to each well using a pin tool. One uL T. brucei PFK (0.1M TEA, 0.01% Tween20, 0.1% bovine serum albumin (BSA) and 1.25nM PFK, final concentrations) was then dispensed, and plates were incubated at room temperature for 45 min. The luminescent detection reagent, ADP-Glo (Promega), was then added in two steps: the first reagent, ADP-Glo (which converts remaining uncatalyzed ATP), was added at 2.5uL/well and incubated for ten minutes at room temperature, and the second component, Kinase Detection reagent (which converts ADP to ATP as a substrate for luciferase-based luminescence), was added immediately after at 5uL/well, followed by one final ten minute room temperature incubation. The plates were measured on a ViewLux plate reader for luminescent signal using a clear filter with a one second exposure. The %Activity was determined from the corrected luminescence values. As no specific T. brucei PFK inhibitors have been identified in the literature, 1x (1.25nM) and 0x PFK enzyme controls (untreated) were included to normalize %Activity of identified inhibitors; 0x enzyme values corresponded to 100%Activity (full inhibition), while 1x PFK enzyme values were used to normalize 0%Activity (no inhibition). Concentration-response curves were fitted to the signals arising from the resulting luminescence. […]
# Potency is read from the fitted curve at half-maximal effect.
Compound,Potency,"activity, negative = inhibition [%]"
Cc1ccc(OCC(=O)N2CCN(C(=O)c3cccnc3)CC2)cc1,,-0.802
Cc1cccc(-n2c(N)c(C(=O)N3CCN(C)CC3)sc2=S)c1,12 µM (active),
Nc1[nH][nH]c(=O)c1N=Nc1ccc2c(c1)OCO2,,2.23
O=C(NCC(=O)N1CCCC(C(F)(F)F)C1)c1ccccc1F (stereo not given),,-6.74
O=C(Cn1c(COc2ccccc2)nc2ccccc21)Nc1cc(Cl)c(Cl)cc1Cl,,-10.8
CCOCCOC(=O)C1=C(C)N(C)C(=O)NC1c1ccccc1F (stereo not given),,0.633
Cc1c(C)c(C)c2[nH]c(=S)[nH]c2c1C,,4.32
N#Cc1ccccc1-n1c(N)c(C(=O)N2CCCC2)sc1=S,,0.585
Cc1ccc(CN(C)Cc2cc(=O)oc3cc(C)c(Cl)cc23)cc1,,0.644
CN1CCN(C(=O)c2ccc(NS(=O)(=O)c3ccccc3)cc2)CC1,,-0.0214
COCc1ccc(C(=O)N2CCc3c([nH]c4ccccc34)C2c2ccccn2)s1 (stereo not given),,-0.831
N=C1/C(=C/c2cccn2-c2cccc([N+](=O)[O-])c2)C(=O)N=C2SC=CN12,,3.77
N#CCSc1nn(-c2ccc(F)cc2)c(=S)s1,,0.779
NS(=O)(=O)c1ccc(NC(=S)NC(=O)c2cccc(Br)c2)cc1,,0.423
CC(NC(=O)c1ccc(S(=O)(=O)Nc2ccccc2)cc1)c1ccc(S(N)(=O)=O)cc1 (stereo not given),,4.34
O=C(Nc1nnc(Cc2ccc(Cl)cc2)s1)c1cccnc1,,-6.39
O=C(CCN1C(=O)C2C3C=CC(C3)C2C1=O)Oc1ccc2ccccc2c1 (stereo not given),,2.74
CCOC(=O)c1c(/N=C/C2C(=O)CC(C)(C)CC2=O)sc(C)c1C,,2.63
COc1ccc(-c2nc3c(s2)CCc2onc(-c4ccc(OC)cc4)c2-3)cc1,,-0.904
C=CCn1c(C23CC4CC(CC(C4)C2)C3)n[nH]c1=S,,-0.991
COCCN1C(=O)N(c2ccc(Cl)cc2)C(=O)C1CC(=O)Nc1cc(OC)cc(OC)c1 (stereo not given),,3.53
Cc1c(CCO)c(=O)n(-c2ccccc2)n1S(=O)(=O)c1ccc(F)cc1,,2
CC(C)(C)c1cc(C(=O)NCc2cccnc2)ccn1,,0.81
NC(=O)c1ncc(C(F)(F)F)cc1Oc1ccc(F)cc1,,2.27
Cc1cccc(NS(=O)(=O)c2ccc(-c3cnc(C4CC4)o3)cc2)c1,,-6.58

Compound,Potency,"activity, negative = inhibition [%]"
CCOC(=O)c1cnc(SC)nc1Sc1ccc(Cl)cc1Cl,,-2.53
COc1ccc(CCNC(=O)c2cnc(Cl)c(Cl)c2)cc1,,-9.9
COc1cc(S(=O)(=O)N2CCOCC2)ccc1NC(=O)COc1ccc(N(C)S(=O)(=O)c2ccc(C)cc2)cc1,,4.44
CCCN1C2CCCC1CC(NC(=O)NC13CC4CC(CC(C4)C1)C3)C2 (stereo not given),,-1.81
O=S(=O)(NC1CC1)c1ccc(F)c(F)c1,,0.12
CC(Oc1cc2oc(=O)c3c(c2cc1Cl)CCCC3)C(=O)NCc1ccncc1 (stereo not given),,0.885
O=C(COC(=O)CNS(=O)(=O)c1ccccc1)NC12CC3CC(CC(C3)C1)C2,,-2.55
NS(=O)(=O)c1ccc(NC(=S)Nc2ccc(Br)c(Cl)c2)cc1,9.53 µM (active),
CCCc1nn(C)c2c(=O)[nH]c(-c3cc(S(N)(=O)=O)ccc3OCC)nc12,,7.25
O=C(NCc1ccc(Cl)c(Cl)c1)c1cccnc1,23.9 µM (active),
Nc1nc(SCc2ccc([N+](=O)[O-])cc2)c2ncn(C3OC(CO)C(O)C3O)c2n1 (stereo not given),12 µM (active),
CCN(CC)CCCSc1nc2ccccc2s1,,-6.96
COc1ccc(C(=O)OCC(=O)Nc2ccc3[nH]c(=O)[nH]c3c2)c(OC)c1OC,21.3 µM (active),
O=C1CSC(=S)N1c1ccc(Cl)c(Cl)c1,21.3 µM (active),
CCOc1ccc(NCCC(=O)c2ccc3c(c2)OCO3)cc1,,0.639
COc1ccc(C(=O)/C=C/c2ccc(-c3ccccc3)cc2)cc1CSCC(=O)O,,-0.707
Cc1cc(C)cc(C(=O)N2CCN=C2SCc2ccc([N+](=O)[O-])cc2)c1,,3.53
CC(C)=CC(=O)Nc1nnc(-c2ccc(F)cc2)s1,,-10
Cc1cccn2c(CN(C)C3CCCc4ccccc43)c(C(=O)N3CCOCC3)nc12 (stereo not given),,0.624
O=C(COC(=O)c1cc(=O)[nH]c2ccccc12)NCc1cccc(Cl)c1,,-11.9
CC1CCN(C(=O)CN(c2ccc(Oc3ccccc3)cc2)S(C)(=O)=O)CC1,,-2.4
Cc1c(CC(=O)N2CCN(C(=O)C3COc4ccccc4O3)CC2)c(=O)oc2c(O)c(O)ccc12 (stereo not given),4.78 µM (active),
Cc1cc(C)c(S(=O)(=O)n2cc(C(C)C(N)C(=O)O)c3ccccc32)c(C)c1 (stereo not given),,-0.251
CCOC(=O)N1CCN(C(=O)CN(C2CCCCC2)S(C)(=O)=O)CC1,,-3.12
COc1cc(NC(=O)COC(=O)CSc2ccc3ccccc3c2)c(C)cc1[N+](=O)[O-],,0.214
